# Source: PubChem BioAssay
# Several values for one entry are separate records, joined by “and”; a condition that tells them apart may be missing. Identical values can stand only once. The source holds several records for some structures; these can differ, active in one and inactive in another. Activity calls are given as the source filed them.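 How the source made its calls, unless noted: active means thallium flux through the channel raised or lowered by more than 3 SD from vehicle-only wells, actives on both sides; inactive means the rest.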
# Columns and labels:
# [1] = test system: Hepatitis C virus NS3 helicase; experiment: blockers of NS3h binding to DNA – biochemical, fluorescence polarization, NIH Clinical Collection, primary screen (AID 743270; call rule not given here); details: NS3 helicase binding to Cy5-dT15 DNA, stronger effect = higher value, concentration not given here
# [2] = molecular target: Single-stranded DNA-binding protein (Escherichia coli (strain K12)) (UniProt P0AGE0); experiment: SSB-ssDNA binding inhibitors – biochemical, fluorescence polarization, NIH Clinical Collection, counter-screen for HCV NS3 helicase inhibitor project (AID 743271; in the data active means inhibition above about 28%); details: E. coli SSB-DNA binding, stronger effect = higher value, concentration not given here
# [3] = compounds distorting NS3 helicase fluorescence signal – biochemical, NIH Clinical Collection, artefact control for HCV NS3 helicase inhibitor project (AID 743272; call rule not given here;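 further: HCV NS3 helicase with a Cy5 labelled single stranded DNA probe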); details: fluorescence interference counterscreen, HCV NS3 helicase assay; stronger effect = lower value
# [4] = Wnt pathway potentiators raising nuclear beta-catenin – imaging, WNT3A-conditioned medium, mouse C2C12, NPC library, primary screen (AID 1117326; in the data active means nuclear beta-catenin stimulation mostly above about 4.2%, no sharp cut-off; inactive means mostly below about 10%); details: stronger effect = higher value
# [5] = stimulators of insulin release from INS-1E, primary screen, cell-based, 5 mM glucose, NPC library (AID 1117329;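 active means compound raises insulin release from rat beta cells at 5 mM glucose, no numeric limit stated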); details: rat INS-1E insulin secretion, at 10 µM, stronger effect = higher value
# [6] = growth inhibition of GSK3B-pretreated HCT116 cells – cell-based, CellTiter-Glo, 0.2 to 20 µM (AID 1117336;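 active means compounds lowering colon cancer cell viability after pretreatment blocking the GSK3B kinase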); details: HCT116 viability after GSK3B inhibitor, at 20 µM, stronger effect = higher value
# [7] = inhibition of endothelial tube formation, primary screen, imaging, VEGF stimulated, CD31 staining, tube area, NPC library (AID 1117340;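 active means compound that reduces growth-factor-driven endothelial tube area in a mixed cell culture, no cutoff stated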); details: VEGF-stimulated ADSC/ECFC co-culture, at 10 µM, stronger effect = higher value
# [8] = GLP1 release stimulators, primary, NCI-H716, NPC library (AID 1117341;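 active means compound raises GLP1 secretion from the human gut endocrine cells, with no numeric limit stated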); details: NCI-H716 cells, at 10 µM, stronger effect = higher value
# [9] = HCT116 colon cancer cell growth inhibition, primary screen, CellTiter-Glo luminescence, NPC library (AID 1117342;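 active means compounds that lower survival of HCT116 colon cancer cells in the luminescence readout, no numeric limit stated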); details: at 20 µM (top of the series)
# [10] = reduced SW480 viability measured with CellTiter-Glo, NPC library, primary (AID 1117343;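 active means compounds that lower viability of the colon cancer cells in the luminescence readout, with no numeric limit stated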); details: CellTiter-Glo luminescence; at 20 µM (top of the series)
# [11] = NPC library primary testing for decreased DLD-1 cell viability via CellTiter-Glo (AID 1117346;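 active means compounds that lower survival of DLD-1 colon cancer cells in the luminescence readout, no cutoff given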); details: DLD-1 viability, CellTiter-Glo luminescence; at 20 µM (top of the series)
# [12] = molecular target: 6-phosphogluconate dehydrogenase, decarboxylating (Homo sapiens) (UniProt P52209); experiment: inhibition of human phosphogluconate dehydrogenase – biochemical, recombinant enzyme, NADPH absorbance, primary screen (AID 1159550;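 active means at least 20% inhibition of 6-phosphogluconate dehydrogenase activity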); details: recombinant 6PGD, NADPH absorbance 341 nm; at 10 µM; stronger effect = higher value
# [13] = EMT-state selective cytotoxicity in co-culture – imaging, PC-3E GFP, TEM4-18 mCherry, primary screen (AID 1345086;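 active means compounds killing one labelled cell type while sparing the other, by normalised counts and ratio limits, not self-fluorescent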;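 on all read-outs here: cells exposed to compound for 72 h before imaging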;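 on red/green cell ratio (normalised): normalised mesenchymal count divided by normalised epithelial count so high means epithelial killing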); details: PC-3E GFP / TEM4-18 mCherry co-culture, imaging cell counts, at 1 µM; for red/green cell ratio (normalised): actives lie on both sides, counts scaled to control wells, 1 = unselective
# [14] = MELAS cybrid and Rieske KO viability enhancers – cell-based, MELAS cybrids, Rieske KO mouse fibroblasts, CellTiter-Glo, primary screen (AID 1508586;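 active means mean z-score across replicates of 1.96 or higher in either the MELAS or the Rieske mutant cell line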;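 further: z relative to plate mean and SD of compound and empty wells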); details: low glucose
# [15] = molecular target: NAD(+) hydrolase SARM1 (Homo sapiens) (UniProt Q6SZW1); experiment: blocking NAD cleavage by SARM1 SAM-TIR – cell lysate, NAD-Glo luminescence (AID 1508614;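 active means compound whose remaining NAD level is above about 45 nM, limit read from the data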); details: SAM-TIR HEK293T lysate NADase, at 1 µM, stronger effect = higher value
# [16] = molecular target: Mitogen-activated protein kinase 7 (Homo sapiens) (UniProt Q13164); experiment: Gal4-ERK5 driven luciferase induction – cell-based, HTS, primary screen (AID 1508626;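 active means luciferase signal above three times the same-plate solvent-only control wells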;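 further: luciferase driven by Gal4-ERK5 fusion binding five Gal4 sites before minimal TATA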); details: HeLa Gal4-ERK5 transactivation, 18 h, at 5 µM, stronger effect = higher value
# [17] = test system: F380Y; experiment: BK channel mutant inhibitors and activators – cell-based, U2OS BacMam, thallium flux, beta subunits, selectivity assay, profiling panel (AID 1259406); details: U2OS BacMam BK variants, at 30 µM;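 further: initial slope of Thallos dye fluorescence rise after thallium is added; log ratio against the mean of 0.3% DMSO vehicle wells on the same plate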
# [18] = test system: F380Y/beta2Delta; experiment: as above; details: U2OS BacMam BK variants, at 30 µM
# [19] = molecular target: Calcium-activated potassium channel subunit alpha-1 (Homo sapiens) + Leucine-rich repeat-containing protein 26 (Homo sapiens) (UniProt Q12791+Q2I0M4); experiment: as above; details: U2OS BacMam BK variants, F380Y/Slo1WT/gamma1, at 30 µM
# [20] = measured here: epithelial PC-3E GFP cell survival
# [21] = measured here: mesenchymal TEM4-18 mCherry cell survival
# [22] = MELAS cybrid survival, CellTiter-Glo 48 h, stronger effect = higher value
# [23] = Rieske KO mouse fibroblast survival, CellTiter-Glo 72 h
# Sequence of Mitogen-activated protein kinase 7 (Homo sapiens) (Q13164 whole entry, looked up, the tested form may be a part): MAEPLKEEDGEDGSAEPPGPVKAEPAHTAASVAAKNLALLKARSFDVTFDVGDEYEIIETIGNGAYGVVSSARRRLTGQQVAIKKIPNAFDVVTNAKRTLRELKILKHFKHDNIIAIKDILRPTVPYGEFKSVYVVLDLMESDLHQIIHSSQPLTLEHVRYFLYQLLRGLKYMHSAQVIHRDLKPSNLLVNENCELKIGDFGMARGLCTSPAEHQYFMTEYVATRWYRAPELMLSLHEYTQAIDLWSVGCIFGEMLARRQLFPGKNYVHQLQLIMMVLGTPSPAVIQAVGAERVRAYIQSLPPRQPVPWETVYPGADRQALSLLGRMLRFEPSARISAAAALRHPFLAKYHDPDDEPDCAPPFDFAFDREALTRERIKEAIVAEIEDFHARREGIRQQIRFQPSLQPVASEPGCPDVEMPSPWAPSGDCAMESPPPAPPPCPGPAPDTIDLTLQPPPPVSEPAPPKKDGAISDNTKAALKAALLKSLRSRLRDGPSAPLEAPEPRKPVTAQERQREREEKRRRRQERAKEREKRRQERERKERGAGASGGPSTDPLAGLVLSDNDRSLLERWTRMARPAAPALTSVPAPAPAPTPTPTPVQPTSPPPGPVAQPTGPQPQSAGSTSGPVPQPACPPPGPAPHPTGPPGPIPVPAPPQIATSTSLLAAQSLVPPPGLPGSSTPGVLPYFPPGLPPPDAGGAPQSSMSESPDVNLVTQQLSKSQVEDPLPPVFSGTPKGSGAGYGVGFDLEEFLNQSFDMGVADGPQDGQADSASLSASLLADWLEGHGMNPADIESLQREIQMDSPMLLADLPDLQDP
# Sequence of Calcium-activated potassium channel subunit alpha-1 (Homo sapiens) + Leucine-rich repeat-containing protein 26 (Homo sapiens) (Q2I0M4 whole entry, looked up, one chain of several): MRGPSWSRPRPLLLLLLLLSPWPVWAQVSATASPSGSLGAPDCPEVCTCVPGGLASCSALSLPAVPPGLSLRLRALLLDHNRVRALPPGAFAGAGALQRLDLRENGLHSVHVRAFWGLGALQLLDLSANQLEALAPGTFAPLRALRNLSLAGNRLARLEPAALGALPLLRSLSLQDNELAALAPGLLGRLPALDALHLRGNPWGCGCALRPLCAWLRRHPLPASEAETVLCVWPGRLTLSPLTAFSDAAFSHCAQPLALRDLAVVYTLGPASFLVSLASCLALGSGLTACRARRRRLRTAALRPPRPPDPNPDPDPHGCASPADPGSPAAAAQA
# Sequence of 6-phosphogluconate dehydrogenase, decarboxylating (Homo sapiens) (P52209 whole entry, looked up): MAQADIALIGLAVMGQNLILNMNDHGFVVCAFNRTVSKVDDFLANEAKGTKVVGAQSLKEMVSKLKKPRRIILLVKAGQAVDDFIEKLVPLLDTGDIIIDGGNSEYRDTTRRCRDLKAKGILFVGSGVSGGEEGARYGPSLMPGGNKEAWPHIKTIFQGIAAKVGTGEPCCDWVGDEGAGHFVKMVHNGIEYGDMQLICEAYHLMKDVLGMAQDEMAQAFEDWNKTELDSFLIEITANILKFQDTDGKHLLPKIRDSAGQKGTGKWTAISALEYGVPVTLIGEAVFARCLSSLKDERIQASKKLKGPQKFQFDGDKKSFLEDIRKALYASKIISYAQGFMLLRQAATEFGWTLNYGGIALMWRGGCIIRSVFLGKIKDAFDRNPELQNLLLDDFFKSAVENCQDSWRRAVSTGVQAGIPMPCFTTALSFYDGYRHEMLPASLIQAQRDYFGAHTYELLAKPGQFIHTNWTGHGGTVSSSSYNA
# Sequence of NAD(+) hydrolase SARM1 (Homo sapiens) (Q6SZW1 whole entry, looked up, the tested form may be a part): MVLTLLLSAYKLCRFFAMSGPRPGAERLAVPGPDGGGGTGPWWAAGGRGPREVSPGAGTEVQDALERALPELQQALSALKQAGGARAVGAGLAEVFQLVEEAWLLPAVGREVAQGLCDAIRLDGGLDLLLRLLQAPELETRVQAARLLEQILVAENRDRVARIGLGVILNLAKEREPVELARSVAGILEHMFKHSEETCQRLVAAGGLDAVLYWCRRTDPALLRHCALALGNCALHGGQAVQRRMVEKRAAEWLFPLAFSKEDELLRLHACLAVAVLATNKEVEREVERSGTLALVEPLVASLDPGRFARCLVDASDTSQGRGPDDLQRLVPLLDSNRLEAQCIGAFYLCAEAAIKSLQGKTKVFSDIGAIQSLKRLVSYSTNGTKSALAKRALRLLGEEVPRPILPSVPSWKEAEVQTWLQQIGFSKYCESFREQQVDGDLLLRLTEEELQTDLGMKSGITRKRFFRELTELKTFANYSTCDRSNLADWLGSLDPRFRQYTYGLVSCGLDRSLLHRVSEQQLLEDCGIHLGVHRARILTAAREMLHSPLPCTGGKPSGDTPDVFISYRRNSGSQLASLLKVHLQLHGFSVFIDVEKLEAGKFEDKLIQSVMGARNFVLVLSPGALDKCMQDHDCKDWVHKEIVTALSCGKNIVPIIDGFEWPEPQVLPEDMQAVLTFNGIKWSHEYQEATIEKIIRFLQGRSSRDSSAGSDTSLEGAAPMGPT
structure (smiles),measurement,setting,value
NC(=O)N1c2ccccc2C=Cc2ccccc21,inhibition,[1],-3.18% (inactive)
same,inhibition,[2],-3.53% (inactive)
same,fluorescence ratio,[3],1.04 (inactive)
same,nuclear beta-catenin stimulation,[4]; at 10 µM,1% (inactive)
same,nuclear beta-catenin stimulation,"[4]; stimulation, at 2 µM",0.9%
same,insulin secretion stimulation,[5],-1.9% (inactive)
same,viability decrease,[6],-2.95% (inactive)
same,tube area decrease,[7],0.8% (inactive)
same,GLP1 secretion stimulation,[8],4.4% (inactive)
same,inhibition of viability,[9],-18.7% (inactive)
same,viability decrease (inhibition),[10],20.2% (inactive)
same,viability decrease (inhibition),[11],-3.3% (inactive)
same,inhibition,[12],4.77% (inactive)
same,red/green cell ratio (normalised),[13],0.88 (inactive)
same,normalised cell number,[13]; [20],1.19
same,normalised cell number,[13]; [21],1.04
same,z-score,[14]; [22],2.18 (active) and 0.491 (inactive) and -0.759 (inactive)
same,z-score,[14]; [23],-0.583 and -0.0689 and -0.563
same,remaining NAD,[15],10 nM (inactive)
same,luciferase signal,[16],36 AU (inactive)
same,log fold change Tl+ flux,[17],-0.0389 (inactive)
same,log fold change Tl+ flux,[18],-0.0114 (inactive)
same,log fold change Tl+ flux,[19],-0.0331 (inactive)
OCCN1CCN(CCCN2c3ccccc3Sc3ccc(Cl)cc32)CC1,inhibition,[1],-2.27% (inactive)
same,inhibition,[2],1.81% (inactive)
same,fluorescence ratio,[3],0.84 (inactive)
same,nuclear beta-catenin stimulation,[4]; at 10 µM,73.5% (active)
same,nuclear beta-catenin stimulation,"[4]; stimulation, at 2 µM",2.8%
same,insulin secretion stimulation,[5],3.5% (inactive)
same,viability decrease,[6],99.5% (active)
same,tube area decrease,[7],104% (active)
same,GLP1 secretion stimulation,[8],45% (active)
same,inhibition of viability,[9],100% (active)
same,viability decrease (inhibition),[10],116% (active)
same,viability decrease (inhibition),[11],101% (active)
same,inhibition,[12],10.3% (inactive)
same,red/green cell ratio (normalised),[13],1.35 (inactive)
same,normalised cell number,[13]; [20],0.97
same,normalised cell number,[13]; [21],1.32
same,z-score,[14]; [22],0.299 (inactive)
same,z-score,[14]; [23],0.539
same,remaining NAD,[15],10 nM (inactive)
same,luciferase signal,[16],44 AU (inactive)
same,log fold change Tl+ flux,[17],0.23 (active)
same,log fold change Tl+ flux,[18],0.336 (active)
same,log fold change Tl+ flux,[19],-0.0145 (inactive)
CCN(CC)CCOC(=O)c1ccc(N)cc1,inhibition,[1],-3.18% (inactive)
same,inhibition,[2],0.29% (inactive)
same,fluorescence ratio,[3],0.92 (inactive)
same,nuclear beta-catenin stimulation,[4]; at 10 µM,0.6% (inactive)
same,nuclear beta-catenin stimulation,"[4]; stimulation, at 2 µM",-0.3%
same,insulin secretion stimulation,[5],0.1% (inactive)
same,viability decrease,[6],2.8% (inactive)
same,tube area decrease,[7],7% (inactive)
same,GLP1 secretion stimulation,[8],-0.7% (inactive)
same,inhibition of viability,[9],4.2% (inactive)
same,viability decrease (inhibition),[10],56.5% (active)
same,viability decrease (inhibition),[11],1.05% (inactive)
same,inhibition,[12],2.32% (inactive)
same,red/green cell ratio (normalised),[13],1.08 (inactive)
same,normalised cell number,[13]; [20],0.95
same,normalised cell number,[13]; [21],1.03
same,z-score,[14]; [22],-0.214 (inactive) and -0.849 (inactive)
same,z-score,[14]; [23],-0.241 and -0.347
same,remaining NAD,[15],10 nM (inactive)
same,luciferase signal,[16],92 AU (inactive)
same,log fold change Tl+ flux,[17],-0.0653 (inactive)
same,log fold change Tl+ flux,[18],0.0223 (inactive)
same,log fold change Tl+ flux,[19],0.0123 (inactive)
O=C(CCCN1CC=C(n2c(=O)[nH]c3ccccc32)CC1)c1ccc(F)cc1,inhibition,[1],-5.15% (inactive)
same,inhibition,[2],-0.1% (inactive)
same,fluorescence ratio,[3],1 (inactive)
same,nuclear beta-catenin stimulation,[4]; at 10 µM,1% (inactive)
same,nuclear beta-catenin stimulation,"[4]; stimulation, at 2 µM",0.3%
same,insulin secretion stimulation,[5],2.7% (inactive)
same,viability decrease,[6],-5.9% (inactive)
same,tube area decrease,[7],16.2% (inactive)
same,GLP1 secretion stimulation,[8],-0.5% (inactive)
same,inhibition of viability,[9],28.5% (inactive)
same,viability decrease (inhibition),[10],10.4% (inactive)
same,viability decrease (inhibition),[11],3.7% (inactive)
same,inhibition,[12],12.8% (inactive)
same,red/green cell ratio (normalised),[13],0.96 (inactive)
same,normalised cell number,[13]; [20],0.94
same,normalised cell number,[13]; [21],0.9
same,z-score,[14]; [22],-0.163 (inactive) and 0.567 (inactive)
same,z-score,[14]; [23],-0.119 and 0.175
same,remaining NAD,[15],10 nM (inactive)
same,luciferase signal,[16],68 AU (inactive)
same,log fold change Tl+ flux,[17],0.0359 (inactive)
same,log fold change Tl+ flux,[18],0.058 (inactive)
same,log fold change Tl+ flux,[19],-0.0307 (inactive)
